Source: PubChem BioAssay AID1030 (National Center for Advancing Translational Sciences (NCATS), 2008)
Among all 220,000 compounds or so, about 16,000 (7.3%) were called active. About 25% were inconclusive and are not listed. Calls follow the shape of the dose curve; as a rule, active = well fitted inhibition curve with a large enough effect (not every such curve was filed as active); inconclusive = small, poorly fitted or top-dose-only effect, or another doubt; inactive = no such curve, though single readings can be large or run the other way. The sample as a whole holds a higher share of actives than the screen did.

These compounds were tested against Aldehyde dehydrogenase 1A1 (Homo sapiens) (UniProt P00352) (assay: qHTS Assay for Inhibitors of Aldehyde Dehydrogenase 1 (ALDH1A1)). Settings: Purified ALDH1A1, NADH fluorescence, propionaldehyde substrate; series mostly up to 75.3 µM; activity, negative = inhibition: at the top concentration.
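For activity, negative = inhibition in this document: plate controls were no enzyme wells and a reference inhibitor.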
Potency is read from the fitted curve at half-maximal effect.

Sequence of Aldehyde dehydrogenase 1A1 (Homo sapiens) (P00352 whole entry, looked up): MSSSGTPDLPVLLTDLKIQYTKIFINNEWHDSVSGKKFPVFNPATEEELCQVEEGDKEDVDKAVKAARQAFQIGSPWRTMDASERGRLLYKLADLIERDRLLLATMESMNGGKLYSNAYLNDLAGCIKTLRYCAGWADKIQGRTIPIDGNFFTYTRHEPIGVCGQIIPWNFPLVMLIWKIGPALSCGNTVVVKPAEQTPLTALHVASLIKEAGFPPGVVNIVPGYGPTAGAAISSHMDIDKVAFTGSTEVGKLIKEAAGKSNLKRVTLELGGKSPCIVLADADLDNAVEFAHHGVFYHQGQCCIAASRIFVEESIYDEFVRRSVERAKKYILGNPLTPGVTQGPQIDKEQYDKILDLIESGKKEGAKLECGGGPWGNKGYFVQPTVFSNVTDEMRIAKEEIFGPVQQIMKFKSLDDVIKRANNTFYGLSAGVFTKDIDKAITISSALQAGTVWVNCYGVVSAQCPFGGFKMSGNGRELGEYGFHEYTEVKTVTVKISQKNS

| SMILES | activity, negative = inhibition | Potency |
| --- | --- | --- |
| COc1cc(C(=O)Nc2cc(C(F)(F)F)ccc2-n2cncn2)cc(OC)c1OC | -11.5% (inactive) |  |
| NS(=O)(=O)c1ccc(NC(=S)NC(=O)c2cccnc2)cc1 | 3.62% (inactive) |  |
| O=C(NNC(=S)NCc1ccccc1)c1ccc(OC(F)F)cc1 | -3.55% (inactive) |  |
| COc1ccc(NC(=S)NCCN2CCC(C)CC2)cc1 | 0.486% (inactive) |  |
| Cc1cc(C)nc(N(C#N)CC(=O)Nc2ccccc2)n1 |  | 15.8 µM (active) |
| N/C(=N\OC(=O)COc1ccc([N+](=O)[O-])cc1)c1ccc(Br)cc1 | 5.49% (inactive) |  |
| CN(Cc1cccs1)C(=O)Cc1c[nH]c2ccccc12 | 3.39% (inactive) |  |
| CCC(C(=O)NCc1ccc(OC)cc1)n1nc(C)n2c(cc3occc32)c1=O (configuration not stated) | -10.2% (inactive) |  |
| Cc1ccc(S(=O)(=O)NC(C(=O)N2CCOCCOCCOCCOCC2)c2ccccc2)cc1 (configuration not stated) | -1.15% (inactive) |  |
| COC(=O)C1=C(C)Nc2ncnn2C1c1ccco1 (configuration not stated) | 2.79% (inactive) |  |
| COC(=O)c1sc(C(F)(F)F)c(-c2ccccc2)c1S(=O)(=O)N(C)C | 1.08% (inactive) |  |
| COC(=O)C1=C(C)N(C)C(=O)NC1c1ccc([N+](=O)[O-])o1 (configuration not stated) |  | 25.1 µM (active) |
| Cc1cccc(NC(=S)N2CCCC(c3nc4ccccc4[nH]3)C2)c1 (configuration not stated) | -4.99% (inactive) |  |
| COc1ccccc1N1CCN(C(=O)c2ccc(Cl)c(S(=O)(=O)N3CCCC3)c2)CC1 | 0.0267% (inactive) |  |
| O=C(NCc1ccc2c(c1)OCO2)c1sccc1Br | -7.89% (inactive) |  |
| CC1CCN(C(=S)c2cccc(O)c2)CC1 |  | 31.6 µM (active) |
| CN(C)c1ccc(/C=C2\NC(=S)N(Cc3ccccc3)C2=O)cc1 |  | 11.2 µM (active) |
| O=C(CN(C(=O)c1csnn1)c1cccc(F)c1)NCc1ccc(F)cc1 | 5.3% (inactive) |  |
| CCn1c(CNc2ccc(OC)cc2)nnc1SCC(=O)c1ccc(OC)cc1 |  | 0.199 µM (active) |
| CC1CN(Cc2nc3c(c(=O)n(C)c(=O)n3C)n2Cc2cccc(Cl)c2)CC(C)O1 (configuration not stated) | 2.02% (inactive) |  |
| COc1ccc(-n2c(C)cc(C(=O)CN3C(=O)NC4(CCc5ccccc54)C3=O)c2C)cc1 (configuration not stated) | -6.6% (inactive) |  |
| CCOC(=O)c1ccccc1C(=O)N1CCOCCOCCOCC1 | 9.52% (inactive) |  |
| Cc1oc2cc([N+](=O)[O-])c(O)c([N+](=O)[O-])c2c1C(=O)c1ccc(Br)cc1 | -15.7% (inactive) |  |

| SMILES | activity, negative = inhibition | Potency |
| --- | --- | --- |
| CCCCN1C(=O)CCC(C(=O)O)C1c1ccc(OC)cc1 (configuration not stated) | 17.7% (inactive) |  |
| COC(=O)CCCC1=CC2=CC(=O)C(C)(OC(=O)c3cccs3)C(=O)C2=CN1c1ccc(CO)cc1 (configuration not stated) | 3.06% [at 13.5 µM] (inactive) |  |
| CN1CCN(/N=C/c2ccc(-c3ccc([N+](=O)[O-])cc3)o2)CC1 | -8.28% (inactive) |  |
| CC(=O)N1CC(C)c2scc(C)[n+]2-c2ccccc21 (configuration not stated) | 15.2% (inactive) |  |
| CC(Sc1nnc2c(n1)C1CCC2(C)C1(C)C)C(=O)Nc1ccccc1 (configuration not stated) | -8.04% (inactive) |  |
| COc1ccc(N2CCN(C(=O)CNC(=O)c3ccc(C(C)(C)C)cc3)CC2)cc1 | -14.7% (inactive) |  |
| O=C(NCCc1ccco1)c1nn(Cc2ccccc2)c(=O)c2ccccc12 |  | 17.8 µM (active) |
| NS(=O)(=O)c1ccc(CNC(=O)c2ccc(Cl)cc2[N+](=O)[O-])cc1 | -11.9% (inactive) |  |
| COc1cc(CCC(=O)OCC(=O)Nc2cccc(S(N)(=O)=O)c2)cc(OC)c1OC | -5.58% (inactive) |  |
| CCCCCC1CCC(c2nnc(SCC(C)=O)o2)CC1 (configuration not stated) | -4.68% (inactive) |  |
| O=C(CC1SCCNC1=O)Nc1ccc(Cl)cc1 (configuration not stated) | 9.61% (inactive) |  |
| O=C(CCN1C(=O)C2C3C=CC(C3)C2C1=O)Oc1ccc2ccccc2c1 (configuration not stated) | -9.74% (inactive) |  |
| Cc1ccc(/C=N/NC(=O)Cn2nc(C)c(Br)c2C)o1 | 1.11% (inactive) |  |
| O=C(Nc1ccc2c(c1)C(=O)OC2)Nc1cccc2ccccc12 | 4.39% (inactive) |  |
| CSc1nc2ccc(NC(=O)c3c(F)cccc3F)cc2s1 | 1.93% (inactive) |  |
| CC(=O)c1cnc(-c2ccccc2)s1 | -9.73% (inactive) |  |
| CCOC(=O)N1CCN(C(=S)Nc2ccc(C)cc2C)CC1 | -5.34% (inactive) |  |
| Clc1ccc(-c2cc(-c3ccccn3)on2)c(Cl)c1 | 17% (inactive) |  |
| Cc1ccccc1-c1nnc(SCC(=O)NCc2ccc3c(c2)OCO3)n1C | -4.71% (inactive) |  |
| NC(=O)Cn1nc([N+](=O)[O-])nc1Oc1ccc(Br)cc1 | 10.1% (inactive) |  |
| COc1ccc(OC)c(-n2c(=S)[nH]c3cc(C(=O)N4CCCCC4)ccc3c2=O)c1 | -1.79% (inactive) |  |
| O=C(CN(CC1CCCO1)C(=O)CNS(=O)(=O)c1ccc(F)cc1)NCc1ccco1 (configuration not stated) | 4.66% (inactive) |  |
| Cn1c(=O)c2c(nc(N3CCCCCC3)n2CC(=O)c2ccc(Br)cc2)n(C)c1=O | -2.72% (inactive) |  |

| SMILES | activity, negative = inhibition | Potency |
| --- | --- | --- |
| CC1CC(C)CN(C(=O)CSc2nnc(CSc3ncccn3)n2C)C1 (configuration not stated) | 17.9% (inactive) |  |
| Cc1ccc(NCc2n[nH]c(=S)n2-c2ccccc2)cc1Cl | -12.3% (inactive) |  |
| Cn1c(=O)n(Cc2ccco2)c(=N)c2c3c(sc21)CCCC3 | -0.0363% (inactive) |  |
| N=C(N)SCc1cccc2ccccc12 | 6.99% (inactive) |  |
| Cc1ncn(C23CC4CC(CC(O)(C4)C2)C3)n1 | 4.89% (inactive) |  |
| COc1ccc(NC(=O)Cn2c(-c3ccc(OC)cc3)cn(-c3ccc(C)cc3)c2=O)cc1 |  | 15.8 µM (active) |
| CCN(CC)S(=O)(=O)c1ccc(C)c(NC(=O)COc2ccc(Br)cc2Cl)c1 | 0.658% (inactive) |  |
| CCOc1ccc(S(=O)(=O)NCCSc2ccccc2)cc1 |  | 6.31 µM (active) |
| CCc1ccc(C2C(C#N)=C(N)Oc3n[nH]c(CC(=O)OC)c32)cc1 (configuration not stated) | -2.99% (inactive) |  |
| CCN(CC)C(=O)c1sc(NC(=O)c2ccco2)c(C#N)c1C | 2.09% (inactive) |  |
| CC(CO)NCC12CC3CC(CC(C3)C1)C2 (configuration not stated) | 1.89% (inactive) |  |
| Cn1cnc([N+](=O)[O-])c1Sc1n[nH]c(N)n1 | 0.133% (inactive) |  |
| CC(OC(=O)c1ccccc1N1C(=O)C2C3CCC(C3)C2C1=O)C(=O)c1ccccc1 (configuration not stated) | 20.1% (inactive) |  |
| Cc1ccc(NN=Nc2nc3c([nH]2)c(=O)n(C)c(=O)n3C)cc1 |  | 7.94 µM (active) |
| O=C(c1ccco1)N1CCC2(CC1)CCN(c1ncccn1)CC2 |  | 25.1 µM (active) |
| O=C1N/C(=N\N=C\c2ccco2)SC1Cc1ccc(F)cc1 (configuration not stated) | -15.7% (inactive) |  |
| COC(=O)C1=C(C)N(C)C(=S)NC1c1ccccc1 (configuration not stated) | 7.15% (inactive) |  |
| COC(=O)c1sccc1NN1C(=O)c2ccccc2C1=O | 4.1% (inactive) |  |
| CCCC(=O)Nc1cccc(NC(=S)NC(=O)C(C)Oc2ccc(Cl)cc2Cl)c1 (configuration not stated) |  | 10 µM (active) |
| O=C(CCCOc1ccc(Cl)cc1Cl)NNC(=O)C1CCC1 | 1.22% (inactive) |  |
| O=C(CCn1ccc([N+](=O)[O-])n1)Nc1nccs1 | 1.26% (inactive) |  |
| Cc1cccc(NC(=S)NCCN(C2CCCCC2)C2CCCC2)c1 | 2.22% (inactive) |  |
| Cc1c(Br)c([N+](=O)[O-])nn1CC(=O)Nc1sc2c(c1C(=O)OC(C)C)CCC(C)C2 (configuration not stated) | 11.3% (inactive) |  |

| SMILES | activity, negative = inhibition | Potency |
| --- | --- | --- |
| O=c1ccn([C@@H]2O[C@H](COP(=O)(O)OP(=O)(O)OP(=O)(O)O)[C@@H](O)[C@H]2O)c(=O)[nH]1 | 6.39% (inactive) |  |
| Cc1cc(C)cc(N)c1 |  | 25.1 µM (active) |
| NC(=O)C1=C[C@H](c2csc3ccccc23)C[C@H](OCc2ccc(CO)cc2)O1 |  | 8.91 µM (active) |
| CCCN(CCC)CCCNC(=O)CNC(=O)c1nn(-c2ccc(OC)cc2)c(=O)c2ccccc12 | -5.06% (inactive) |  |
| CCOc1ccc(S(=O)(=O)N(CC(=O)NCC(F)(F)F)Cc2ccco2)cc1 | 3.47% (inactive) |  |
| C/C(=N\NC(=O)c1cccnc1)c1ccc(-n2ccnc2)cc1 | 8.66% (inactive) |  |
| NC(=O)c1ccccc1N(Cc1ccccc1)S(=O)(=O)c1ccccc1 | 3.35% (inactive) |  |
| O=C(CSc1cccc[n+]1[O-])c1ccc(Cl)cc1 | 1.65% (inactive) |  |
| N#CCCN1CCN(S(=O)(=O)c2ccc(S(=O)(=O)NC3CC3)cc2)CC1 | 6.11% (inactive) |  |
| Cc1ccnc(Nc2nc3ccccc3s2)n1 | 3.21% (inactive) |  |
| O=C(Nc1cccc(C(F)(F)F)c1)c1cnccn1 | 4.04% (inactive) |  |
| Cc1c(Cl)cccc1NC(=S)NCc1ccc2c(c1)OCO2 | -14.2% (inactive) |  |
| Cc1ccc(NC(=O)CC2C(=O)N(Cc3ccccc3)C(=S)N2NC(=O)c2cccc(F)c2)c(C)c1 (configuration not stated) | 2.55% (inactive) |  |
| CCOC(=O)C1C(=O)NCC1c1ccccc1 (configuration not stated) | 6.09% (inactive) |  |
| Cc1ccc(-n2[nH]c(C)c(/C=N/N3C(=O)c4cccc5cccc(c45)C3=O)c2=O)cc1 | 4.67% (inactive) |  |
| O=C1CSC(=S)N1/N=C/c1ccc(O)c([N+](=O)[O-])c1 |  | 1.26 µM (active) |
| O=[N+]([O-])c1ccc(N2CCSCC2)cc1O | -9.62% (inactive) |  |
| N#CCc1ccc(OC(=O)c2cccnc2)cc1 | 14% (inactive) |  |
| CCCCC/C=C\C/C=C\C/C=C\CCCCC(=O)NCC(=O)O | 1.71% (inactive) |  |
| O=C(c1ccccc1)c1ccc2nc(N3CCCCC3)c3nncn3c2c1 |  | 12.6 µM (active) |
| CCC(c1nnnn1Cc1ccco1)N(CCc1ccccc1)Cc1cc2ccc(OC)cc2[nH]c1=O (configuration not stated) |  | 10 µM (active) |
| Cc1ccccc1CSCC(=O)NC(=O)NC(C)(C)C | 9.74% (inactive) |  |
| S=C(NNC(=S)NC1CC2C=CC1C2)NC1CC2C=CC1C2 (configuration not stated) |  | 12.6 µM (active) |

| SMILES | activity, negative = inhibition | Potency |
| --- | --- | --- |
| C=CCC(C)(O)c1ccco1 (configuration not stated) | 12.8% (inactive) |  |
| COc1cc(SC#N)ccc1N=Cc1c(C)[nH]n(-c2ccc(C)cc2)c1=O |  | 0.631 µM (active) |
| O=C(O)c1ccc(Cl)c(S(=O)(=O)Nc2ccccc2Cl)c1 | 0.312% (inactive) |  |
| Cc1nnc(SCC2=C(C(=O)O)N3C(=O)C(NC(=O)Cn4nc(C)c(Cl)c4C)C3SC2)s1 (configuration not stated) | 3.56% (inactive) |  |
| Cc1cccc(OCCC(=O)Nc2cc(S(=O)(=O)N3CCCCC3)ccc2N2CCOCC2)c1 | -16.5% (inactive) |  |
| CCC1(C(=O)c2ccccc2)C(c2cccc([N+](=O)[O-])c2)C1(C(=O)OC)C(=O)OC (configuration not stated) | 16% (inactive) |  |
| N=C1C(c2nc3ccccc3s2)=C(O)CN1NC(=O)c1ccc([N+](=O)[O-])cc1 |  | 1.78 µM (active) |
| CN1CCN(C(CNS(=O)(=O)c2cccs2)c2cccnc2)CC1 (configuration not stated) | -6.14% (inactive) |  |
| O=C(c1cccc(F)c1)N1CCC2(CC1)CCN(c1ccccc1)CC2 | -3.17% (inactive) |  |
| COC(=O)c1cccnc1NC(=S)NC(C)C | 1.85% (inactive) |  |
| Cc1ccc(NS(=O)(=O)c2c(C)[nH]c(=O)[nH]c2=O)cc1C | -15% (inactive) |  |
| O=[n+]1c2c(n([O-])c3cc(Br)ccc31)CCC2 |  | 31.6 µM (active) |
| Cc1cccc(C)c1NC(=O)CNC(=O)Cc1ccc(Br)cc1 | 7.71% (inactive) |  |
| Oc1cc(O)c2c(c1)OC(c1ccc(O)c(O)c1)C(O)C2 (configuration not stated) |  | 10 µM (active) |
| CCOC(=O)/C(C#N)=C/c1ccc(N2CCN(Cc3ccccc3)CC2)cc1 | -2.33% (inactive) |  |
| O=C(O)c1ccccc1-c1ccccc1C(=O)Nc1nccs1 | -6.84% (inactive) |  |
| Cc1ccc(S(=O)(=O)Nc2nc(N)n(-c3ccccc3)n2)cc1 | -1.7% (inactive) |  |
| Cc1ccc(NC(=S)N(CCN(C)C)Cc2cccs2)cc1C | 4.01% (inactive) |  |
| CCc1ccccc1NC(=O)CSc1nnc(-c2ccncc2)o1 | -0.724% (inactive) |  |
| O=C(Cn1nnc(-c2ccccc2)n1)NCc1ccc2c(c1)OCO2 | 0.62% (inactive) |  |
